Assay outcomes as filed in PubChem BioAssay.
ELG1 genotox: inducers of genotoxicity in HEK293T ELG1-luciferase cells. HEK293T ELG1-luciferase reporter, luminescence, 16 h. Potency, µM (doses to about 46 µM), for the others: at the highest dose activity change, positive = activation, hits mostly activators. actives 1.3% (n = 330,000); also: % of control where 0% means no effect; nearly all actives have a fitted effect of over 60% in size
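Screening used a luciferase reporter fused to human ELG1 in HEK293T cells. Luminescence was read on a CCD plate imager after 16 hr exposure and 30 min ONE-Glo incubation.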
ELG1 repair inh: inhibitors of ELG1-dependent DNA repair in HEK293T cells; HEK293T ELG1-luciferase reporter, luminescence, 16 h; DNA damage induced by 5-fluorouridine; Potency, µM (top dose mostly 46.1 µM), for the others: at the top dose activity change, negative = inhibition, hits mostly inhibitors; actives 2.3% (n = 330,000); AID 504467; also: % is scaled to controls: 0 for no effect and ±100 for the full control effect; nearly all actives have a fitted effect of over 55% in size
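Step one: seed 2,000 cells per well. Step two: pin-transfer compound or DMSO alongside 5-fluorouridine. Step three: incubate 16 hr, 37 °C, 5% CO2. Step four: add ONE-Glo, wait 30 min, read luminescence.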
Rab9 promoter act: Rab9 promoter activation; Huh7 Rab9 promoter-luciferase reporter, luminescence, 24 h; Potency, µM (top dose mostly 9.22 µM), inactives show at the highest dose activation, negative = inhibition, most hits filed as activators; actives 2.8% (n = 320,000); also: % of control where 0% means no effect; nearly all actives have a fitted effect of over 60% in size
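Huh7 cells stably carrying a Rab9 promoter-luciferase reporter, 1500 cells per well in OP-MEM I with 10% FBS, treated with compound 24 hours at 37C. Luciferase activity read by luminescence after 10 minutes with Amplite reagent.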
SMN2 splice up: enhancers of SMN2 splice variant expression | HEK293 SMN2-luciferase splicing reporter, luminescence, 30-36 h | actives 2.8% (n = 210,000) | Potency, µM (doses to about 46.1 µM), inactives show top-dose activity change, positive = activation, actives largely listed as activators; also: % of control where 0% means no effect; nearly all actives have a fitted effect of over 55% in size
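HEK293 cells carry an SMN2 minigene-luciferase reporter in which exon 7 inclusion puts luciferase in frame. Cells were seeded at 2000 cells/well, attached for 10-12 hours, then exposed to compounds for 30-36 hours at 37C before ONE-Glo luminescence.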
FLuc counter: firefly luciferase modulation, counter-screen for miR-21 project; P08659; purified FLuc, Km substrates, luminescence inhibition; Potency, µM (titrated, usually from 57.5 µM), for inactives: at the highest dose activity change, negative = inhibition, actives largely listed as inhibitors; actives 6.9% (n = 360,000);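 also: plate controls were vehicle for no effect and reference inhibitor for full effect; nearly all actives have a fitted effect of over 55% in size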
Target sequence (P08659 whole entry, looked up): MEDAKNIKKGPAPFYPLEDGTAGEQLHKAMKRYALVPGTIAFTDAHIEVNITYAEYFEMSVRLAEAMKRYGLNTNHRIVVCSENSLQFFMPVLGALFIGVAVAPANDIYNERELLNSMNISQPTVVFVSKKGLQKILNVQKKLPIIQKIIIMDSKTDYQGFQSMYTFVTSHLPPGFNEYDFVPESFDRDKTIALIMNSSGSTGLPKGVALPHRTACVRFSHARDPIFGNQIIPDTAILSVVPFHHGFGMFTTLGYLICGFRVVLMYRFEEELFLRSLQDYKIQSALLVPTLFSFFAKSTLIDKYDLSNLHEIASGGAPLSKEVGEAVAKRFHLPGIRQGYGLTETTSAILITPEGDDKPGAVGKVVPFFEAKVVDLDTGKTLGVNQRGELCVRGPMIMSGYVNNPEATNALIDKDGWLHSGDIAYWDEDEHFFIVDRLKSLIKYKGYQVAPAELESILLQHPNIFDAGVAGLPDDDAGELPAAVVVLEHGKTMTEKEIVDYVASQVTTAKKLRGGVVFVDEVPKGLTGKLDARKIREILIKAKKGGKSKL
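Purified P. pyralis luciferase (10nM final) with 10uM D-luciferin and 10uM ATP (Km levels) in 50mM Tris acetate pH 7.5, 10mM Mg acetate, 0.01% Tween-20, 0.05% BSA; qHTS 6-point titration, ~60 µM downward; luminescence read.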
NPC1 promoter act: NPC1 promoter activation; actives 2.4% (n = 320,000); AID 485313; Huh7 NPC1 promoter luciferase reporter, 24 h; Potency, µM (doses to about 9.22 µM), for the others: top-dose activation, most hits filed as activators; also: % of control where 0% means no effect; nearly all actives have a fitted effect of over 60% in size
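Huh7 reporter cells (NPC1 promoter driving luciferase) are dosed with compound for 24 h at 37 °C, 5% CO2; luciferase detection reagent is then added and luminescence measured after 10 min at ambient temperature.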
The depositor's hits bear a star; ? = inconclusive; · = no result shown; [ ] = dose if it differs, or a comment. The list is not random: actives were taken first. Their share in the collection is about 9.2%. Calls follow the shape of the dose curve; as a rule, active = well fitted curve in the direction sought with a large enough effect; inconclusive = small, poorly fitted or top-dose-only effect, or another doubt; inactive = no such curve, though single readings can be large; an effect the other way counts as inactive or inconclusive. Potency is read from the fitted curve at half-maximal effect.

SMILES | ELG1 genotox | ELG1 repair inh | Rab9 promoter act | SMN2 splice up | FLuc counter | NPC1 promoter act
CCc1cc(=O)oc2cc(OCC(=O)NCC3CCC(C(=O)O)CC3)ccc12 (configuration not stated) | -1.1% | -23.9% | -2.4% | · | 6.7% | 0.5%
COc1ccc(C(C(C(=O)c2ccco2)N2CCOCC2)N2CCOCC2)cc1 (configuration not stated) | 2.0% | 16.3% | -6.9% | -2.0% | 13.5µM* | 0.2%
Cc1cccc(S(=O)(=O)Nc2cccc(-c3ccc(N4CCCCC4)nn3)c2)c1 | · | · | · | · | 3.38µM* | ·
Clc1ccc(-n2cc(COCc3ccccc3)nn2)cc1 | ? | ? | 0.891µM* | 12.6µM* | 1.9µM* | 0.891µM*
CCOC(=O)c1c(-c2ccc3ccccc3c2)csc1NC(=O)CCCC(=O)O | -3.4% | 20.3% | -2.4% | · | -17.7% | -0.9%
COCn1c(-c2ccc(OC)cc2)nc2ccccc21 | ? | ? | 2.51µM* | 14.1µM* | 6.01µM* | ?
COC(/C=C/Nc1ccc(OC)cc1)=C(C#N)C#N | -0.4% | ? | -24.1% | 12.5% | -0.9% | -5.9%
CN(C)c1ccc(NC(=O)c2ccc3nsnc3c2)cc1 | 2.59µM* | ? | 3.16µM* | 22.4µM* | 5.36µM* | ?
CCCCN(CCCC)CCNC(=O)c1cn(C)c2ccc(S(=O)(=O)N3CCOCC3)cc2c1=O | · | · | · | 5.4% | 4.5% | ·
O=C(Nc1nnc(SCc2ccccc2)s1)c1cccs1 | 14.6µM* | ? | 21.0% | ? | ? | 24.3%
COc1ccc(C/C(C)=N/NC(=S)Nc2ccccc2F)cc1 | 8.2µM* | ? | 2.51µM* | -55.6% | 15.1µM* | 3.16µM*
Cc1cccc(N2CCN(S(=O)(=O)c3ccc(F)c(C(=O)Nc4ccc(C(C)C)cc4)c3)CC2)c1C | · | · | · | · | 2.0% | ·
Nc1nnc(N2CCCCC2)s1 | 0.9% | -6.8% | 3.4% | -19.3% | 12.1% | -3.4%
ClC(=C\c1ccccc1)/C=N/N1CCN(c2ccccn2)CC1 | 9.2µM* | ? | ? | 14.1µM* | ? | 3.16µM*
Fc1ccccc1C1CC(c2ccco2)=Nc2ccccc2S1 (configuration not stated) | ? | ? | 19.6% | · | 21.3µM* | 30.0%
CC1CCN(c2nc3c(c(=O)n(C)c(=O)n3C)n2CCSc2ncccn2)CC1 | 2.7% | 0.7% | 2.2% | -12.6% | 4.3% | -1.0%
CC(=O)Nc1ccc(C(=O)CSc2ncn(-c3ccccc3)n2)cc1 | ? | 8.5% | 19.5% | 7.08µM* | -9.5% | 17.7%
O=C(COC(=O)c1ccccn1)NCCc1ccc(Cl)cc1 | 0.3% | -2.5% | · | · | · | ·
COc1ccc(C(=O)CSc2nnc(-c3ccco3)n2C)cc1 | 3.5% | 3.3% | -1.7% | -12.6% | -14.6% | 0.7%
Cn1ccnc1SCc1cn2cc(Br)ccc2n1 | ? | ? | 0.562µM* | ? | 3.79µM* | 0.316µM*
Cc1cccc(-c2ocnc2C(=O)Nc2ccccc2C(=O)N2CCCC2)c1 | -28.5% | ? | -0.1% | · | ? | -1.0%
COc1cccc(NC(=O)CSc2nnc(NC(=O)C3CC3)s2)c1 | 0.4% | -4.2% | 1.8% | · | -18.8% | -1.8%
Cc1ccc(NC(=O)CCCn2c(=O)c3cccn3c3cccnc32)c(Cl)c1 | · | · | · | · | 5.0% | ·
CC(=O)Nc1ccc(NC(=O)c2cc(-c3ccccc3)nc3ccccc23)cc1 | -10.3% | ? | 7.4% | · | ? | 11.7%
O=C(Nc1ccc(Cl)cc1)c1ccc2nsnc2c1 | 15.8% | ? | 3.98µM* | 11.2µM* | ? | 2.51µM*
CCc1ccc(-c2nc(SCC(=O)c3c(N)n(C4CC4)c(=O)[nH]c3=O)n[nH]2)cc1 | -0.6% | 1.5% | 26.9% | · | 2.13µM* | 14.3%
C(CCc1nnc2c(n1)CCCC2)Cc1nnc2c(n1)CCCC2 | · | · | · | 0.1%[9.22 µM] | · | ·
